For 25 molecules, activity change, negative = inhibition, activity, negative = inhibition and Potency results are on record in PubChem BioAssay (NCATS).

A number with no mark means an inactive call. Records with an inconclusive call do not appear. Activity calls are given as the source filed them. Unless noted, calls come from the whole dose curve; as a rule, active = well fitted curve in either direction with a large enough effect (not every such curve was filed as active); inconclusive = small, poorly fitted or top-dose-only effect, or another doubt; inactive = flat fitted curve, though single readings scatter.

The nature of test [1]: AP1 Signaling Pathway (AID 357). Note: % is set by controls: 0 for no effect and ±100 for the full control effect. The settings on record: ME-180 AP-1-bla reporter, EGF-induced, beta-lactamase ratio, 5 h; at 17.2 µM (top of the series) unless noted. Put shortly: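 Cells are seeded overnight, exposed to compound titrations and an EC50 level of EGF for 5 hours at 37 °C, then loaded with CCF4 dye for 2.5 hours. Beta-lactamase activity under the AP-1 element is read as a blue/green ratio.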

Test [2] is described as follows: NFAT Signaling Pathway (AID 444).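 Note: carbachol stimulus at about its EC50 of 1 µM final; % is set by controls: 0 for no effect and ±100 for the full control effect.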 The settings on record: Jurkat NFAT-bla M1, carbachol, beta-lactamase ratio, 5 h; at 17.2 µM (top of the series) unless noted. Put shortly:
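Jurkat cells carrying an NFAT-driven β-lactamase reporter and co-transfected muscarinic M1 receptor were treated with compound plus carbachol (1 uM final, an EC50 level) for 5 h at 37 °C. CCF4 loading followed for 1 h at RT; 460/530 nm ratio gave %activity.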

Test [3] in a line: Stat Signaling Pathway (AID 446).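 Note: ME-180 cervical cancer cells given 40 pM IL-6 alongside compound; SIE-controlled beta-lactamase reporter measured as 460/530 nm FRET emission ratio; % is set by controls: 0 for no effect and ±100 for the full control effect.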 The settings on record: ME-180 (cervical carcinoma) SIE beta-lactamase reporter, IL-6 stimulated, 5 h; at 17.2 µM (top of the series) unless noted. Put shortly: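 Emission at 460 and 530 nm (excitation 405 nm) reports SIE-controlled beta-lactamase in ME-180 cells. Cells received compound with 40 pM IL-6 for 5 hrs at 37 C; data scaled between 300 pM IL-6 and 125 nM JAK-inhibitor controls.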

Test [4] addresses Glucocorticoid receptor (Homo sapiens) (UniProt P04150). In words: GR-GFP Redistribution (AID 450;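 active = compounds whose dose series gives a full or clear partial fitted curve of increased nuclear translocation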; note: potency is the fitted concentration of half-maximal effect).

Chain of Glucocorticoid receptor (Homo sapiens) (P04150 whole entry, looked up): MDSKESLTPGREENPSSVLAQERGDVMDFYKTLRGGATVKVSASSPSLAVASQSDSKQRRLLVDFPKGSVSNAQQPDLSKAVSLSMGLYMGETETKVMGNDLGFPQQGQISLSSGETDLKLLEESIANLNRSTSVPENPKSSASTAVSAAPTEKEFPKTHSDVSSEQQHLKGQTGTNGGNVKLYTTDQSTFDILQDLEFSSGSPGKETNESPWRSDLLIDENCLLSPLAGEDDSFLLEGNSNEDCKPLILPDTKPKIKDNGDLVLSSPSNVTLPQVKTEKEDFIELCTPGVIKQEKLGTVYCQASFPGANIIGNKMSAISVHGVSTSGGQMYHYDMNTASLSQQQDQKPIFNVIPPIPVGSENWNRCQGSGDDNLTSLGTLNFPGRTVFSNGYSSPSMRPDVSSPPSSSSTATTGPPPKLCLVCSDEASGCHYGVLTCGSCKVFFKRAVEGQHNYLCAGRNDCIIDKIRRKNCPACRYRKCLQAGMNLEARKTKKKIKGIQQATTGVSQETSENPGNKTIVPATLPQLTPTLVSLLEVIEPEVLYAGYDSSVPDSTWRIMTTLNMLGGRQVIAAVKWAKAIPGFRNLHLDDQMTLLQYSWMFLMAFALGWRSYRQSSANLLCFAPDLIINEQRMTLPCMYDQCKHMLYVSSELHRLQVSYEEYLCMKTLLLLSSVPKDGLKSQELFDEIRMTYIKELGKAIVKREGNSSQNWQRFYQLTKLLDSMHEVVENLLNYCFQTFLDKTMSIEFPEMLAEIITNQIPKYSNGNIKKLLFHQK

`CN(C)CC(O)COc1ccc(-c2ccc(C#N)cc2)cc1` (stereo not given): the activity change, negative = inhibition is 1.87% in test [1] and 11.2% in test [2]. Also, the activity, negative = inhibition in test [3] was 2.27%. The Potency in test [4] is above 20.6 µM.
On the same counts, the results for `O=C1CCC(=O)N1c1nc2n(n1)C(c1ccccc1)C=C(c1ccc(Br)cc1)N2` (stereo not given) are -22.1%, 3.81%, -13.7% and above 20.6 µM.
On the same counts, the results for `COC(=O)CSc1nc(C)c(Oc2ccccc2)c(=O)[nH]1` are 22.2%, 15.3%, 7.32% and above 20.6 µM.
For the molecule `CCOC(=O)C1CCCN(c2nc3ccccc3nc2C(C#N)C(=O)OC(C)COC)C1` (stereo not given), the activity change, negative = inhibition in test [1] is -5.69%; in test [2] it was -5.6%. Further, the activity, negative = inhibition in test [3] was -14.5%. Also, in test [4], the Potency was above 20.6 µM.
Regarding `Cn1c(NCc2cccnc2)nc2c1c(=O)n(Cc1ccccc1F)c(=O)n2C`, the activity change, negative = inhibition in test [1] is -1.33%; in test [2], -10.3%. For the same molecule, in test [3], the activity, negative = inhibition is -20.6%. For the same molecule, in test [4], the Potency is above 20.6 µM.
`CC(=O)Nc1n[nH]c(S(=O)(=O)Cc2ccc(Cl)cc2Cl)n1`: the activity change, negative = inhibition in test [1] is -2.5%; in test [2] it was 4.1%. For the same molecule, the activity, negative = inhibition in test [3] is 3.27%. Besides, the Potency in test [4] is above 20.6 µM.
The like results for `CC1(C)CC(N(Cc2ccco2)C(=O)Cc2ccccc2)CCO1` (stereo not given) were, in that order, -1.99%, -3.12%, 9.62% and above 20.6 µM.
Regarding `CCCC(=O)N1CCc2[nH]c3ccccc3c2C1`, the activity change, negative = inhibition in test [1] is -13%; in test [2], 13.8%. Moreover, the activity, negative = inhibition in test [3] is -6.04%. Further, in test [4], the Potency was above 20.6 µM.
The like results for `CC(=O)Nc1ccc(Oc2ccc3nc(C)[nH]c3c2)cc1` were, in that order, -4.84%, 0.827%, -5.58% and above 20.6 µM.
The like results for `CCCCOc1ccccc1C(=O)NCCCCCC(=O)O` were, in that order, 10.2%, 11.6%, 2.29% and above 20.6 µM.
The like results for `Nc1nc(NC(=O)c2cccs2)nn1-c1ccccc1` were, in that order, 4.21%, 7.64%, -0.835% and above 20.6 µM.
For the molecule `CC(=O)Nn1cnc2c(c1=O)C1(CCCC1)Cc1ccccc1-2`, the activity change, negative = inhibition is -8.59% in test [1] and -0.355% in test [2]. Besides, the activity, negative = inhibition in test [3] was 10.3%. Moreover, the Potency in test [4] was above 20.6 µM.
On the same counts, the results for `CC(C)c1nc(N2CCOCC2)c(C#N)c2c1CCC2` are -24.1%, -23.6%, -8.37% and above 20.6 µM.
`COc1c(O)ccc2cnn(-c3ccccc3C)c(=O)c12`: the activity change, negative = inhibition was 12.5% in test [1] and -7.24% in test [2]. For the same molecule, the activity, negative = inhibition in test [3] was 25.4%. For the same molecule, in test [4], the Potency is above 20.6 µM.
Regarding `C=CCN(C(=O)CCC(=O)O)C1CC(=O)N(c2ccc(OC)cc2)C1=O` (stereo not given), the activity change, negative = inhibition in test [1] is 6.46%; in test [2], -8.7%. Besides, in test [3], the activity, negative = inhibition is 5.71%. Further, the Potency in test [4] is above 20.6 µM.
Take `O=C1[C@@H]2[C@H](C(=O)N1n1cnnc1)[C@H]1C=C[C@@H]2C1`: the results for the activity change, negative = inhibition in test [1] and in test [2] were -2.82% and 1.6%, respectively. Besides, in test [3], the activity, negative = inhibition was 3.44%. The Potency in test [4] is above 20.6 µM.
The like results for `COc1ccccc1N(Cc1cc2cccc(C)c2[nH]c1=O)C(=O)C(C)C` were, in that order, -14.8%, 11.3%, -8.46% and above 20.6 µM.
As for `CCCOc1ccccc1C(=O)NCCCC(=O)O`, the figures for the activity change, negative = inhibition in test [1] and in test [2] were -0.71% and -4.04%, respectively. In addition, in test [3], the activity, negative = inhibition was 8.1%. For the same molecule, the Potency in test [4] was above 20.6 µM.
With `CCSc1nnc(N(CCC(=O)O)CCC(=O)O)s1`, the activity change, negative = inhibition is 2.21% in test [1] and 5.3% in test [2]. For the same molecule, in test [3], the activity, negative = inhibition is -4.16%. For the same molecule, the Potency in test [4] is above 20.6 µM.
For `Cc1ccc(N2C(=O)C3ON(c4ccccc4)C(c4ccncc4)C3C2=O)c(C)c1` (stereo not given), the activity change, negative = inhibition in test [1] was 4.43%; in test [2] it was 26.3%. In addition, the activity, negative = inhibition in test [3] is 0.652%. In addition, in test [4], the Potency is above 20.6 µM.
On the same counts, the results for `O=C(c1coc(=O)c(Br)c1)N1CCCc2ccccc21` are 11.9%, 0.236%, 8.49% and above 20.6 µM.
In the case of `COc1cccc(N2CCN(C(=O)c3ccc(=O)oc3)CC2C)c1` (stereo not given), the activity change, negative = inhibition in test [1] was 26.8%; in test [2], -28.2%. Moreover, the activity, negative = inhibition in test [3] is -1.83%. The Potency in test [4] is above 20.6 µM.
Regarding `CCC(NC(=O)Nc1nnc(C(F)(F)F)s1)(C(F)(F)F)C(F)(F)F`, the activity change, negative = inhibition in test [1] was 18.4%; in test [2], -115% (active). Moreover, in test [3], the activity, negative = inhibition is -38.4%. Also, the Potency in test [4] was above 20.6 µM.
The like results for `COc1ccc(NC(=O)c2c(C)cc(=O)oc2C)c(OC)c1` were, in that order, 6.98%, 16.2%, 10.7% and above 20.6 µM.
For `CCCCOc1ccc(CN(C)c2ncnc(N)n2)cc1`, the activity change, negative = inhibition was -9.35% in test [1] and -11.6% in test [2]. In addition, the activity, negative = inhibition in test [3] is 8.02%. In addition, the Potency in test [4] was above 20.6 µM.
